DT40 TDP1 CPT: DT40-hTDP1 cell growth loss with CPT; chicken DT40 Tdp1-/-;hTDP1 cells + 20 nM CPT, ATP luminescence, 48 h; Potency, µM (highest dose often 46.2 µM), for the others: top-dose activity change, negative = growth inhibition, most hits filed as inhibitors; 12% of 420,000 active; also: % is scaled to controls: 0 for no effect and ±100 for the full control effect; nearly all actives have a fitted effect of over 55% in size
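Chicken DT40 Tdp1-/- cells complemented with human TDP1, 400 cells/well, exposed to compounds plus 20 nM camptothecin for at least 48 h at 37 C; viability read as ATP content by CellTiter-Glo luminescence.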
HepG2 viability: kills HepG2 cells in TGF-b inhibitor counter-screen; HepG2 CAGA-GFP viability, ATP luminescence, 18 h; 0.76% of 410,000 active; Potency, µM (titrated, usually from 46.1 µM), for inactives: at the highest dose activity change, negative = cytotoxicity, actives largely listed as cytotoxic
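HepG2 CAGA-GFP cells (1000/well, DMEM with 1% FBS) received compound, then TGF-beta at 500 pg/mL final, and were incubated 18 hours at 37 degrees C. Viability was read by CellTiter-Glo luminescence. Media-only wells were set as complete cell-killing and DMSO as no toxicity.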
S2 tox: reduces viability in counter-screen for ATXN expression inhibitors; S2 cells (HEK-293 line with an ATXN2-luciferase reporter) viability, CellTiter-Fluor protease fluorescence, 24 h; Potency, µM (highest dose often 56.7 µM), most hits filed as cytotoxic; 0.49% of 400,000 active; also: nearly all actives have a fitted effect of over 40% in size
DT40 TDP1 no CPT: qHTS for Inhibitors of human tyrosyl-DNA phosphodiesterase 1 (TDP1): qHTS in cells in absence of CPT. DT40 Tdp1-/- hTDP1 cells, no CPT, ATP luminescence, 48 h. Potency, µM (series often up to 46.2 µM), for inactives: at the highest dose activity change, negative = growth inhibition, usual class: inhibitors. 15% of 420,000 active; also: % is scaled to controls: 0 for no effect and ±100 for the full control effect; nearly all actives have a fitted effect of over 55% in size
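No-CPT arm: Tdp1-/-;hTDP1 DT40 cells (400/well) plus compounds, incubated ≥48 hr at 37 °C. Readout CellTiter-Glo luminescence.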
ATXN2 expr inh: reduces ATXN2 reporter expression in HEK-293 cells. HEK-293 ATXN2-luciferase reporter, luminescence, 24 h. Potency, µM (top dose mostly 57 µM), for the others: at the highest dose activity change, negative = inhibition, hits mostly inhibitors. 0.72% of 360,000 active. AID 1745845; also: % is scaled to controls: 0 for no effect and ±100 for the full control effect; nearly all actives have a fitted effect of over 55% in size
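ATXN2-luciferase reporter cells (luciferase flanked by upstream and downstream ATXN2 gene portions) were treated 24 h at 37 °C with compounds at up to 57 uM. SteadyGlo luminescence gave expression; GF-AFC fluorescence gave viability.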
TGFb SMAD3 inh: blocks TGF-b signaling; HepG2 CAGA-GFP TGF-b/SMAD3 reporter, GFP fluorescence, 18 h; TGF-beta stimulated, 500 pg/mL final; Potency, µM (series often up to 46.1 µM), for inactives: at the highest dose activity, negative = inhibition, usual class: inhibitors; 1.2% of 410,000 active; also: % is scaled to controls: 0 for no effect and ±100 for the full control effect; nearly all actives have a fitted effect of over 65% in size
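Cell-based qHTS in HEPG2 carrying a CAGA-GFP Smad reporter; compounds added before 500 pg/mL final TGF-beta, 18 h incubation at 37 degrees C, GFP fluorescence quantified per cell by imaging cytometry.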
Starred values were filed as active, the others as inactive; i = inactive; ? = inconclusive; · = not tested or not shown; ! = a repeat was not active; [ ] = remark or other dose. An excerpt weighted towards active compounds, which were near 17% of everything screened. Calls follow the shape of the dose curve; as a rule, active = well fitted curve in the direction sought with a large enough effect; inconclusive = small, poorly fitted or top-dose-only effect, or another doubt; inactive = no such curve, though single readings can be large; an effect the other way counts as inactive or inconclusive. Potency is read from the fitted curve at half-maximal effect.

SMILES	DT40 TDP1 CPT	HepG2 viability	S2 tox	DT40 TDP1 no CPT	ATXN2 expr inh	TGFb SMAD3 inh
Cc1ccc(S(=O)(=O)N(C)C[C@H]2Oc3ncc(Br)cc3C(=O)N([C@H](C)CO)C[C@@H]2C)cc1	-30%	-20%	i	23µM*	-11%	0%
Cc1ccccc1Cn1cccc(C(=O)Nc2nc3ccccc3s2)c1=O	16µM*	-19%	i	16µM*	64%	-1%
COc1ccc(NP(=O)(Oc2ccc(Cl)cc2)Oc2ccc(Cl)cc2)cc1OC	18µM*	-47%	i	26µM*	-22%	20µM*
CCCC(=O)NC1=C(N2CC2)C(=O)C(NC(=O)CCC)=C(N2CC2)C1=O	0.82µM*	13%	i	1.6µM*	-39%	17%
CC1CN(c2ccc([N+](=O)[O-])c(N3CCCCC3)c2)CCN1 (configuration not stated)	-10%	-19%	?	-28%	-21%	-2%
CC(NC(=O)CNC(=S)N(Cc1ccccc1)Cc1cccnc1)c1ccccc1 (configuration not stated)	?	-20%	i	?	5%	12%
CCc1cccc(NC(=O)CN2C(=O)CN=C(c3ccccc3F)c3cc(Cl)ccc32)c1	?	-55%	·	?	·	13µM*
NS(=O)(=O)c1ccc(N=Cc2c(O)n(C3CCCCC3)c(=O)n(C3CCCCC3)c2=O)cc1	15µM*	-111%	·	16µM*	?	16µM*
COc1ccc(CCNc2nc3c(c(=O)n(C)c(=O)n3C)n2Cc2ccc(F)cc2)cc1OC	6.5µM*	-6%	?	3.3µM*	-17%	-10%
CC1(C)NC(=S)C(C)(C)N1N=O	8%	-2%	i	-2%	-3%	-4%
O=Cc1cn(Cc2ccc(Br)cc2)c2ccccc12	-10%	-46%	?	-26%	?	1µM*
C[C@@H]1CN([C@H](C)CO)C(=O)c2c(c3ccccc3n2C)-c2ccccc2CO[C@H]1CN(C)C(=O)Cc1ccccc1	23µM*	-26%	?	13µM*	0%	-9%
O=c1c2ccccc2nc(/C=C/c2ccccn2)n1-c1ccccc1	-25%	1%	?	-20%	14%	-12%
CCOC(=O)C(C#N)=C(c1ccccc1)c1ccccc1	?	·	i	?	-13%	·
CC1CCN(C(=O)N2c3ccccc3Sc3ccccc32)CC1	?	-21%	i	?	70%	?
CCOC(=O)c1cc2c(cn1)[nH]c1ccccc12	?	-13%	i	18µM*!	36%	5%
O/N=C/c1c[nH]c2ccccc12	20%	2%	i	-16%	3%	-1%
CC(C)[C@H](CN(N=O)[C@@H](Cc1ccccc1)CN(C)N=O)N(CCc1ccccc1)N=O	23µM*	-10%	i	23µM*	-8%	-2%
CCON=O	0.094µM*	·	·	?	·	·
CC(=O)[C@H]1CC[C@H]2[C@@H]3CC[C@H]4C[C@H](O)CC[C@]4(C)[C@H]3C(=O)C[C@]12C	?	-22%	i	12µM*!	-11%	1%
CCN(CC)c1ccc(CN(C)CCc2ccc(OC)c(OC)c2)cc1	23µM*	-40%	i	?	-23%	-19%
Cc1[nH]ccc2c1[nH]c1cc(=O)ccc12	8.2µM*	-41%	i	13µM*	-20%	0%
CSc1ccccc1NC(=O)CN(C)CC(=O)c1[nH]c(C)c(C(C)=O)c1C	15µM*	-28%	i	15µM*	-1%	28%
CC1(C)Cc2c(sc3nc4n(-c5ccccc5)c(=O)c(CCC(=O)O)nn4c(=O)c23)CO1	?	8%	i	-29%	2%	24%
CCOC(=O)[C@]12Cc3cc(OC)ccc3[C@H]1N(CC(=O)OC)C(=O)c1cc(OC)ccc12	18µM*	·	13µM*	6.5µM*	20µM*	·
SMILES	DT40 TDP1 CPT	HepG2 viability	S2 tox	DT40 TDP1 no CPT	ATXN2 expr inh	TGFb SMAD3 inh
Clc1ccc(-c2nc3ccc(Cl)cn3c2CN2CCOCC2)cc1	?	-11%	i	23µM*	8%	-24%
Cn1c(O)c(C(=NCCc2c[nH]c3ccccc23)c2ccccc2)c(=O)n(C)c1=O	-27%	-7%	i	?	-24%	-18%
O=C(NC1CCCCC1)c1ccc(CSc2nc3ccncc3n2Cc2ccc(F)cc2)cc1	?	4%	?	?	?	9%
Fc1ccc(N2Cc3ccccc3-n3nncc3C2)cc1	?	4%	?	?	-32%	1%
CCCCCCn1c(O)c(C=NCCN2CCOCC2)c(=O)[nH]c1=O	-6%	-45%	i	-26%	·	1%
COc1ccccc1CCNC(=O)CCC(=O)N1CC2C[C@@H](C1)Cn1c2cccc1=O	-6%	0%	i	-8%	5%	9%
CCN[C@@H](C)Cc1ccccc1	13%[92.5 µM]	·	i	3%[92.5 µM]	12%[116 µM]	·
O=C1CN=C(c2ccccc2)c2cc(Cl)ccc2N1Cc1ccc(Cl)cc1	?	-38%	·	15µM*	-7%	?
Cc1ccc(OCC(=O)N2CCN(C3CCC(c4ccccc4)CC3)CC2)cc1 (configuration not stated)	?	-16%	i	?	-20%	-3%
Cc1ccc(/C=C/C2=NN(Cc3ccc(Cl)c(Cl)c3)C(=O)CC2)cc1	2%	-18%	i	0%	-9%	11µM*
c1ccc(N2CCC3(CCNCC3)CC2)nc1	18µM*	·	·	?	·	·

Bioassay records from PubChem.
